{"source": "the supplement of paper PMC10849652", "note": "Of roughly 7,900 targets only a part is listed; those with a hit were picked by preference. About 0.6% of all pairs of compound and target were hits.", "data": [{"biological_target": "ZC3H8 (UniProt Q8N5P1)", "sequence (Q8N5P1 whole entry, looked up)": "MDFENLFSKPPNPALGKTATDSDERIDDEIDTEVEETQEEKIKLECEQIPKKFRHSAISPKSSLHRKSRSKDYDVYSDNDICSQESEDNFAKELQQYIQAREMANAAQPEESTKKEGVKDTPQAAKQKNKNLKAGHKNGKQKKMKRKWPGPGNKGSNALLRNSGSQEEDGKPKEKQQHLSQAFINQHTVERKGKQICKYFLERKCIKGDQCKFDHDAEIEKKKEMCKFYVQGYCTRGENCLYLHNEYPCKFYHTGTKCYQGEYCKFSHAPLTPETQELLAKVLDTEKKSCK", "experiment": "log2 fold change, soluble protein after heating vs DMSO (PISA); higher = thermal stabilisation; K562 cells, 10 uM, 30 min; active = over 0.2 and 3.5 SD of the protein, either way, in both replicates (recomputed)", "procedure,_shortened": "(§1)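 Soluble protein was defined as the supernatant after 21,000xg for 90 min. It came from K562 cells at 2×10^6 cells/mL given 10 μM compound for 30 min, heated in aliquots for 3 min across 48°C-58°C, pooled, and extracted in PBS with 0.5% NP-40 at 4°C, and was quantified by TMTpro 16plex LC-MS/MS with equalised channel sums. Thermal stability against control samples, from duplicates, is reported as log2 fold change.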", "values": [{"smiles": "CON(C)C(=O)N1N=C(c2cc(F)ccc2F)S[C@@]1(CCCN)c1ccccc1", "note": "[filanesib]", "log2 fold change": "0.191 (inactive)"}, {"smiles": "NC(=O)Nc1cc(-c2cccc(F)c2)sc1C(=O)N[C@H]1CCCNC1", "log2 fold change": "0.025 (inactive)"}, {"smiles": "Cn1cncc1[C@@](N)(c1ccc(Cl)cc1)c1ccc2c(c1)c(-c1cccc(Cl)c1)cc(=O)n2C", "note": "[tipifarnib]", "log2 fold change": "0.043 (inactive)"}, {"smiles": "CN1CCC(CNc2ccc3ncc(-c4cccc(OC(F)(F)F)c4)n3n2)CC1", "log2 fold change": "0.397 (active)"}, {"smiles": "Cc1cc(Nc2cc(CN3CCOCC3)c3nc(C)c(Cc4ccc(Cl)cc4F)n3n2)n[nH]1", "note": "[gandotinib]", "log2 fold change": "0.15 (inactive)"}, {"smiles": "CC[C@@H]1C(=O)N(C)c2cnc(Nc3ccc(C(=O)NC4CCN(C)CC4)cc3OC)nc2N1C1CCCC1", "log2 fold change": "0.181 (inactive)"}, {"smiles": "CCCS(=O)(=O)Nc1ccc(F)c(C(=O)c2c[nH]c3ncc(-c4ccc(Cl)cc4)cc23)c1F", "note": "[vemurafenib]", "log2 fold change": "-0.071 (inactive)"}, {"smiles": "CS(=O)(=O)CCNCc1ccc(-c2ccc3ncnc(Nc4ccc(OCc5cccc(F)c5)c(Cl)c4)c3c2)o1", "note": "[lapatinib]", "log2 fold change": "0 (inactive)"}, {"smiles": "CCCc1cc(C)[nH]c(=O)c1CNC(=O)c1cc(-c2ccnc(N3CCN(C)CC3)c2)cc2c1cnn2C(C)C", "log2 fold change": "-0.027 (inactive)"}, {"smiles": "Cc1ccc(NC(=O)c2cccc(C(C)(C)C#N)c2)cc1Nc1ccc2ncn(C)c(=O)c2c1", "log2 fold change": "-0.021 (inactive)"}, {"smiles": "c1cc(OCCN2CCCCC2)cc(-c2n[nH]c3ccc(-c4nnc[nH]4)cc23)c1", "log2 fold change": "-0.104 (inactive)"}, {"smiles": "COC(=O)N[C@@H](C)CNc1nccc(-c2cn(C(C)C)nc2-c2cc(Cl)cc(NS(C)(=O)=O)c2F)n1", "note": "[encorafenib]", "log2 fold change": "-0.01 (inactive)"}, {"smiles": "O=C(O)c1ccc2c(c1)nc(Nc1cccc(Cl)c1)c1ccncc12", "note": "[silmitasertib]", "log2 fold change": "0.035 (inactive)"}, {"smiles": "FC(F)(F)c1ccc(/C=C/c2nc(COc3ccc(CCCCn4ccnn4)cc3)co2)cc1", "note": "[mubritinib]", "log2 fold change": "-0.102 (inactive)"}, {"smiles": "CNCc1ccc(-c2[nH]c3cc(F)cc4c3c2CCNC4=O)cc1", "note": "[rucaparib]", "log2 fold change": "0.19 (inactive)"}, {"smiles": "COc1cc(Nc2ncc3c(n2)-c2ccc(Cl)cc2C(c2c(F)cccc2OC)=NC3)ccc1C(=O)O", "note": "[alisertib]", "log2 fold change": "-0.082 (inactive)"}, {"smiles": "CC[C@@H]1C(=O)N(C)c2cnc(Nc3ccc(C(=O)N[C@H]4CC[C@H](N5CCN(CC6CC6)CC5)CC4)cc3OC)nc2N1C(C)C", "note": "[volasertib]", "log2 fold change": "0.207 (inactive)"}, {"smiles": "CNC(=O)c1ccc(Nc2ncc(C(F)(F)F)c(NCc3nccnc3N(C)S(C)(=O)=O)n2)cc1", "note": "[defactinib]", "log2 fold change": "0.228 (inactive)"}, {"smiles": "COc1cc2nc(-c3cc(F)ccc3O)nc(N[C@@H]3CNC[C@H]3C(C)(C)O)c2cc1OC", "log2 fold change": "0.05 (inactive)"}, {"smiles": "Nc1ccccc1NC(=O)c1ccc(CNC(=O)OCc2cccnc2)cc1", "note": "[entinostat]", "log2 fold change": "-0.141 (inactive)"}, {"smiles": "NCC(=O)Nc1ccc(-n2nc(C(F)(F)F)cc2-c2ccc3c(ccc4ccccc43)c2)cc1", "log2 fold change": "0.036 (inactive)"}, {"smiles": "CN1CCN(c2nc(C3=C(c4c[nH]c5ccccc45)C(=O)NC3=O)c3ccccc3n2)CC1", "note": "[sotrastaurin]", "log2 fold change": "0.025 (inactive)"}, {"smiles": "CCn1cc(-c2ccnc3[nH]c(-c4cccc(CN(C)C)c4)cc23)c(-c2ccc(NC(=O)N(C)C)cc2)n1", "log2 fold change": "0.092 (inactive)"}, {"smiles": "COc1cccc2cc(-c3nc([C@H]4CC[C@H](C(=O)O)CC4)n4ncnc(N)c34)[nH]c12", "log2 fold change": "-0.02 (inactive)"}, {"smiles": "CS(=O)(=O)c1ccc(-c2cnc(N)c(C(=O)Nc3ccccc3)n2)cc1", "log2 fold change": "0 (inactive)"}, {"smiles": "O=C(CCCCCCNC(=O)c1cnc(N(c2ccccc2)c2ccccc2Cl)nc1)NO", "note": "[citarinostat]", "log2 fold change": "-0.059 (inactive)"}, {"smiles": "NC1(c2ccc(-c3nc4ccn5c(=O)[nH]nc5c4cc3-c3ccccc3)cc2)CCC1", "log2 fold change": "0.181 (inactive)"}, {"smiles": "COC(=O)[C@H](CCSC)NC(=O)c1ccc(NC[C@@H](N)CS)cc1-c1ccccc1", "log2 fold change": "-0.009 (inactive)"}, {"smiles": "CN(C)CC(=O)Nc1ccc2[nH]c(=O)c3ccccc3c2c1", "log2 fold change": "-0.047 (inactive)"}, {"smiles": "Cc1cccc(CC(=O)N2CCc3c2ccc(-c2cn(C)c4ncnc(N)c24)c3F)n1", "log2 fold change": "0.026 (inactive)"}]}, {"biological_target": "ZC3HC1 (UniProt Q86WB0)", "sequence (Q86WB0 whole entry, looked up)": "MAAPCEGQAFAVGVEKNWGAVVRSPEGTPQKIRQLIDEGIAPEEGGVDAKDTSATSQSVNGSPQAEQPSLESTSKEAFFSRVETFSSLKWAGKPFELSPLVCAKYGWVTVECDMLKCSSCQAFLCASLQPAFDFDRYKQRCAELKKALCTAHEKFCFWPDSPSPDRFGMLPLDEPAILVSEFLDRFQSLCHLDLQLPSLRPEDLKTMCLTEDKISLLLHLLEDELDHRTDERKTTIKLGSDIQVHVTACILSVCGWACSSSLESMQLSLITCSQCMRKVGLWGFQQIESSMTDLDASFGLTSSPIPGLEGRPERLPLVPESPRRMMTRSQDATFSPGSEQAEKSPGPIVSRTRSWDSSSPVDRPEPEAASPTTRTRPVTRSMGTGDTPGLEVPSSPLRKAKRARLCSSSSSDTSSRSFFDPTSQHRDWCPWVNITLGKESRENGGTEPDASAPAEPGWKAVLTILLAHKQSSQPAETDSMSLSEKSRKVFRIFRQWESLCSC", "experiment": "log2 fold change, soluble protein after heating vs DMSO (PISA); higher = thermal stabilisation; K562 cells, 10 uM, 30 min; active = over 0.2 and 3.5 SD of the protein, either way, in both replicates (recomputed)", "procedure,_shortened": "as §1", "values": [{"smiles": "CON(C)C(=O)N1N=C(c2cc(F)ccc2F)S[C@@]1(CCCN)c1ccccc1", "note": "[filanesib]", "log2 fold change": "-0.042 (inactive)"}, {"smiles": "NC(=O)Nc1cc(-c2cccc(F)c2)sc1C(=O)N[C@H]1CCCNC1", "log2 fold change": "-0.016 (inactive)"}, {"smiles": "Cn1cncc1[C@@](N)(c1ccc(Cl)cc1)c1ccc2c(c1)c(-c1cccc(Cl)c1)cc(=O)n2C", "note": "[tipifarnib]", "log2 fold change": "-0.183 (inactive)"}, {"smiles": "CN1CCC(CNc2ccc3ncc(-c4cccc(OC(F)(F)F)c4)n3n2)CC1", "log2 fold change": "-0.402 (active)"}, {"smiles": "Cc1cc(Nc2cc(CN3CCOCC3)c3nc(C)c(Cc4ccc(Cl)cc4F)n3n2)n[nH]1", "note": "[gandotinib]", "log2 fold change": "-0.157 (inactive)"}, {"smiles": "CC[C@@H]1C(=O)N(C)c2cnc(Nc3ccc(C(=O)NC4CCN(C)CC4)cc3OC)nc2N1C1CCCC1", "log2 fold change": "-0.163 (inactive)"}, {"smiles": "CCCS(=O)(=O)Nc1ccc(F)c(C(=O)c2c[nH]c3ncc(-c4ccc(Cl)cc4)cc23)c1F", "note": "[vemurafenib]", "log2 fold change": "0.09 (inactive)"}, {"smiles": "CS(=O)(=O)CCNCc1ccc(-c2ccc3ncnc(Nc4ccc(OCc5cccc(F)c5)c(Cl)c4)c3c2)o1", "note": "[lapatinib]", "log2 fold change": "0 (inactive)"}, {"smiles": "CCCc1cc(C)[nH]c(=O)c1CNC(=O)c1cc(-c2ccnc(N3CCN(C)CC3)c2)cc2c1cnn2C(C)C", "log2 fold change": "0.029 (inactive)"}, {"smiles": "Cc1ccc(NC(=O)c2cccc(C(C)(C)C#N)c2)cc1Nc1ccc2ncn(C)c(=O)c2c1", "log2 fold change": "0.011 (inactive)"}, {"smiles": "c1cc(OCCN2CCCCC2)cc(-c2n[nH]c3ccc(-c4nnc[nH]4)cc23)c1", "log2 fold change": "-0.046 (inactive)"}, {"smiles": "COC(=O)N[C@@H](C)CNc1nccc(-c2cn(C(C)C)nc2-c2cc(Cl)cc(NS(C)(=O)=O)c2F)n1", "note": "[encorafenib]", "log2 fold change": "0.05 (inactive)"}, {"smiles": "O=C(O)c1ccc2c(c1)nc(Nc1cccc(Cl)c1)c1ccncc12", "note": "[silmitasertib]", "log2 fold change": "0.06 (inactive)"}, {"smiles": "FC(F)(F)c1ccc(/C=C/c2nc(COc3ccc(CCCCn4ccnn4)cc3)co2)cc1", "note": "[mubritinib]", "log2 fold change": "-0.049 (inactive)"}, {"smiles": "CNCc1ccc(-c2[nH]c3cc(F)cc4c3c2CCNC4=O)cc1", "note": "[rucaparib]", "log2 fold change": "-0.047 (inactive)"}, {"smiles": "COc1cc(Nc2ncc3c(n2)-c2ccc(Cl)cc2C(c2c(F)cccc2OC)=NC3)ccc1C(=O)O", "note": "[alisertib]", "log2 fold change": "0.024 (inactive)"}, {"smiles": "CC[C@@H]1C(=O)N(C)c2cnc(Nc3ccc(C(=O)N[C@H]4CC[C@H](N5CCN(CC6CC6)CC5)CC4)cc3OC)nc2N1C(C)C", "note": "[volasertib]", "log2 fold change": "-0.579 (active)"}, {"smiles": "CNC(=O)c1ccc(Nc2ncc(C(F)(F)F)c(NCc3nccnc3N(C)S(C)(=O)=O)n2)cc1", "note": "[defactinib]", "log2 fold change": "-0.227 (inactive)"}, {"smiles": "COc1cc2nc(-c3cc(F)ccc3O)nc(N[C@@H]3CNC[C@H]3C(C)(C)O)c2cc1OC", "log2 fold change": "0.013 (inactive)"}, {"smiles": "Nc1ccccc1NC(=O)c1ccc(CNC(=O)OCc2cccnc2)cc1", "note": "[entinostat]", "log2 fold change": "0.1 (inactive)"}, {"smiles": "NCC(=O)Nc1ccc(-n2nc(C(F)(F)F)cc2-c2ccc3c(ccc4ccccc43)c2)cc1", "log2 fold change": "-0.076 (inactive)"}, {"smiles": "CN1CCN(c2nc(C3=C(c4c[nH]c5ccccc45)C(=O)NC3=O)c3ccccc3n2)CC1", "note": "[sotrastaurin]", "log2 fold change": "-0.178 (inactive)"}, {"smiles": "CCn1cc(-c2ccnc3[nH]c(-c4cccc(CN(C)C)c4)cc23)c(-c2ccc(NC(=O)N(C)C)cc2)n1", "log2 fold change": "-0.125 (inactive)"}, {"smiles": "COc1cccc2cc(-c3nc([C@H]4CC[C@H](C(=O)O)CC4)n4ncnc(N)c34)[nH]c12", "log2 fold change": "0.032 (inactive)"}, {"smiles": "CS(=O)(=O)c1ccc(-c2cnc(N)c(C(=O)Nc3ccccc3)n2)cc1", "log2 fold change": "0.066 (inactive)"}, {"smiles": "O=C(CCCCCCNC(=O)c1cnc(N(c2ccccc2)c2ccccc2Cl)nc1)NO", "note": "[citarinostat]", "log2 fold change": "0.125 (inactive)"}, {"smiles": "NC1(c2ccc(-c3nc4ccn5c(=O)[nH]nc5c4cc3-c3ccccc3)cc2)CCC1", "log2 fold change": "-0.091 (inactive)"}, {"smiles": "COC(=O)[C@H](CCSC)NC(=O)c1ccc(NC[C@@H](N)CS)cc1-c1ccccc1", "log2 fold change": "-0.093 (inactive)"}, {"smiles": "CN(C)CC(=O)Nc1ccc2[nH]c(=O)c3ccccc3c2c1", "log2 fold change": "0.089 (inactive)"}, {"smiles": "Cc1cccc(CC(=O)N2CCc3c2ccc(-c2cn(C)c4ncnc(N)c24)c3F)n1", "log2 fold change": "0.029 (inactive)"}]}]}
